Data as given in PubChem BioAssay AID602233 (National Center for Advancing Translational Sciences (NCATS), 2012).
The campaign covered roughly 380,000 compounds. About 170 (0.045%) were called active. This is one part of a sample in which actives are shown more often than they occur. The call rests on the fitted dose curve; in most records, active means well fitted inhibition curve with a large enough effect; inconclusive means small, poorly fitted or top-dose-only effect; inactive means no such curve, though single readings can be large or run the other way.

biological target: Phosphoglycerate kinase, glycosomal (Trypanosoma brucei brucei) (UniProt P07378); experiment: qHTS Assay to Find Inhibitors of Phosphoglycerate Kinase; conditions: PGK/GAPDH coupled, Kinase-Glo luminescence, 60 min; series mostly up to 57.5 µM; further: nearly all actives have a fitted effect of over 60% in size
Sequence (P07378 whole entry, looked up): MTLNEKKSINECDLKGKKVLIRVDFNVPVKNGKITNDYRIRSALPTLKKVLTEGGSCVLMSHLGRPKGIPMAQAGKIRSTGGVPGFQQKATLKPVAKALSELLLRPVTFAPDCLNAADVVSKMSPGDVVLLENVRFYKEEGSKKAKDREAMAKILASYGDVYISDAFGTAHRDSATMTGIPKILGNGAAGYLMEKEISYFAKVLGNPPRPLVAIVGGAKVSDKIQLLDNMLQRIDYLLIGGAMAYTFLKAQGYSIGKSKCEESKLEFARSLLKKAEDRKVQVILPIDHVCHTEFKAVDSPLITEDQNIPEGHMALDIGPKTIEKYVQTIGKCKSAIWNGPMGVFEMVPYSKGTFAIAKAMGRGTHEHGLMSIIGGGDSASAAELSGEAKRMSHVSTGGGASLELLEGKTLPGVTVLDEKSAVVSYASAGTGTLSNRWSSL
How it was run: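 Recombinant glycosomal PGK reaction used 1,3-bisphosphoglycerate generated in-well by GAPDH (100nM final) in 100mM TEA pH 7.6, 5mM MgCl2, 0.01% Tween-20. After 60 minutes at room temperature, ATP was read by Kinase-Glo Plus luminescence end-point.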

Potency, inactive:
COc1ccc(-c2noc(CSc3nnc(-c4ccccc4)n3-c3ccc(F)cc3)n2)c(OC)c1
CCC(=O)Nc1c(C(=O)N2CCN(c3ccc(F)cc3)CC2)oc2ccccc12
CCc1ccccc1NC(=O)CSc1nnc(-c2ccccc2)c(-c2ccccc2)n1
CC(=O)c1ccc(NC(=O)c2nc(-c3ccc(C)cc3)n3c2CCCCC3)cc1
O=C1CCCc2cc(S(=O)(=O)N3CCCC(C(=O)NCc4ccccc4)C3)ccc2N1 (stereo unspecified)
CCCC(=O)Nc1cc(C(=O)NCc2ccc(OC)cc2)ccc1S(=O)(=O)c1ccc(Cl)cc1
O=C(NCc1ccccc1Cl)C1=Cc2cc(Br)ccc2OC1
Cc1ccc(-n2nc(CO)c(C(=O)NCCc3ccccc3)n2)cc1
Cc1ccc(NC(=O)CSc2nc3ccccc3c3nc(CCn4cncc4C)nn23)cc1F
COC(=O)c1ccccc1NC(=O)C(Cc1ccccc1)N1Cc2ccccc2C1=O (stereo unspecified)
CCc1cccc(NC(=O)CSc2nccn2C)c1
Cc1ccccc1CSc1nc(-c2ccccc2)nc2c1Cc1c(CO)cnc(C)c1O2
COc1ccc(-c2nc3nc(C)cc(C)n3c2Nc2c(C)cccc2C)cc1
CCCN1CN=C(NS(=O)(=O)c2ccc(NC(C)=O)cc2)NC1
Cc1cc(C)c(/C=C/c2onc(C)c2S(=O)(=O)N2CCC(C(=O)Nc3ccc(Cl)cc3C)CC2)c(C)c1
COc1ccc(CCNC(=O)c2cn(C)c3ccc(S(=O)(=O)N(C)C4CCCCC4)cc3c2=O)cc1OC
CCCN1CCN(CCCNC(=O)c2cnn(-c3ccc(C)cc3)c2-n2cccc2)CC1
O=C(NCc1ccc(F)cc1)c1ccc(Cn2c(SCc3ccc(F)cc3)nc3cccnc32)cc1
CCc1ccc(NC(=O)N2CCN(C(=O)c3nsc4ccccc34)CC2)cc1
CC(C)c1ccc(NC(=O)CN(C)S(=O)(=O)c2ccc3c(c2)c(=O)n(C)c(=O)n3C)cc1
COc1ccc(OC)c(NC(=O)C2CCN(S(=O)(=O)c3ccc(C)cc3)CC2)c1
